Most compounds without a hit are left out; they make up all but 7.5% or so of the library.
ELG1 genotoxic = induces genotoxicity in HEK293T cells with luciferase-tagged ELG1; Potency, µM (titrated, usually from 46 µM), without a hit: top-dose activity change, positive = activation, most hits filed as activators; AID 504466; HEK293T ELG1-luciferase reporter, luminescence, 16 h; 330,000 compounds, 1.3% hits; also: % of control where 0% means no effect; nearly all actives have a fitted effect of over 60% in size
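HEK293T cells expressing luciferase-tagged ELG1 were exposed to compound or DMSO vehicle for 16 hr at 37 °C and 5% CO2. Luciferase activity was then measured with ONE-Glo after 30 min at room temperature.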
FLuc counter = inhibits or activates purified firefly luciferase, miR-21 counter-screen; Potency, µM (top dose mostly 57.5 µM), without a hit: top-dose activity change, negative = inhibition, most hits filed as inhibitors; P08659; purified FLuc, Km substrates, luminescence inhibition; 360,000 compounds, 6.9% hits;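 also: plate controls were vehicle for no effect and reference inhibitor for full effect; nearly all actives have a fitted effect of over 55% in size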
Target sequence (P08659 whole entry, looked up): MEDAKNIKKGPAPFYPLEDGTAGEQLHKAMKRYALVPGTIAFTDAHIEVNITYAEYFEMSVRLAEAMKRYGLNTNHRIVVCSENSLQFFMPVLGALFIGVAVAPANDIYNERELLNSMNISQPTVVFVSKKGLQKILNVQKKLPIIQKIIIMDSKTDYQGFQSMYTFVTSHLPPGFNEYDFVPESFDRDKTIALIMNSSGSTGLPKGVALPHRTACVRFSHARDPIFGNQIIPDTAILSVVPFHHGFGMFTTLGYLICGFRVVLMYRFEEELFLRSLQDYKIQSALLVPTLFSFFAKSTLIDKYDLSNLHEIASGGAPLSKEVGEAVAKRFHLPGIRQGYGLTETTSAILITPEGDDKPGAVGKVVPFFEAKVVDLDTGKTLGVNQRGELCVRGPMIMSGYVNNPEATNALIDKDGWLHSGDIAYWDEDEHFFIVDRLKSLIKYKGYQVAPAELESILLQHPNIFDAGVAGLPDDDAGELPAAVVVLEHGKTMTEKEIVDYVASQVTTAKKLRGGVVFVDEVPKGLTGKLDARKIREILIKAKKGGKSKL
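Purified P. pyralis luciferase (10nM final) with 10uM D-luciferin and 10uM ATP (Km levels) in 50mM Tris acetate pH 7.5, 10mM Mg acetate, 0.01% Tween-20, 0.05% BSA; qHTS 6-point titration, ~60 µM downward; luminescence read.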
NPC1 prom act = activates the NPC1 promoter. Huh7 NPC1 promoter luciferase reporter, 24 h. Potency, µM (titrated, usually from 9.22 µM), for inactives: at the highest dose activation, actives largely listed as activators. 320,000 compounds, 2.4% hits; also: % of control where 0% means no effect; nearly all actives have a fitted effect of over 60% in size
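Cells: Huh7 expressing luciferase under the NPC1 promoter, 1500/well. Seeded 2 h, compound added, incubated 24 h at 37 °C. Luciferase reagent, 10 min ambient, then luminescence.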
Rab9 promoter act = Rab9 promoter activation; Huh7 Rab9 promoter-luciferase reporter, luminescence, 24 h; Potency, µM (series often up to 9.22 µM), without a hit: top-dose activation, negative = inhibition, usual class: activators; 320,000 compounds, 2.8% hits; AID 485297; also: % of control where 0% means no effect; nearly all actives have a fitted effect of over 60% in size
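Measured in stably transfected Huh7 cells bearing a Rab9 promoter–luciferase construct: 24 h compound treatment at 37 °C, followed by luminescence detection.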
SMN2 splice enh = SMN2 splice variant enhancement; HEK293 SMN2-luciferase splicing reporter, luminescence, 30-36 h; Potency, µM (highest dose often 46.1 µM), for the others: at the top dose activity change, positive = activation, hits mostly activators; 210,000 compounds, 2.8% hits; AID 1458; also: % of control where 0% means no effect; nearly all actives have a fitted effect of over 55% in size
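qHTS luciferase splicing reporter: luminescence rises when SMN2 exon 7 is included in transfected HEK293 cells. Compound exposure lasted 30-36 h at 37C, with 4.5 mM final sodium butyrate as control, followed by a ONE-Glo read.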
Starred values were filed as active, the others as inactive; ? = inconclusive; / = no result shown; [ ] = remark or other dose. Calls follow the shape of the dose curve; as a rule, active = well fitted curve in the direction sought with a large enough effect; inconclusive = small, poorly fitted or top-dose-only effect, or another doubt; inactive = no such curve, though single readings can be large; an effect the other way counts as inactive or inconclusive. Potency is read from the fitted curve at half-maximal effect.

SMILES | ELG1 genotoxic | FLuc counter | NPC1 prom act | Rab9 promoter act | SMN2 splice enh
NCCC[C@@H](N)C(=O)O | / | / | / | / | -7.1%[9.22 µM]
C=CCn1c(C)cc(C2=NNC(=NCc3ccccc3)SC2)c1C | ? | 19µM* | ? | 2.24µM* | 12.6µM*
COc1ccccc1CN1C[C@@H]2C[C@@H](c3[nH]c4c(C)cccc4c3C)N3CCC[C@@]23C1=O | -5.1% | -1.3% | -4.3% | -0.3% | /
Cc1cc(C)cc(NC(=O)Nc2ccc3nc(N4CCN(C)CC4)cc(C)c3c2)c1 | / | -19.7% | / | / | /
c1ccc2c(c1)CCCN2c1nc2ccccc2n2cnnc12 | 9.6% | 15.1µM* | 0.8% | 6.8% | 3.1%
CCc1ccc(NC(=O)c2cc(CC(C)C)on2)cc1 | 16.4µM* | 2.69µM* | 26.2% | ? | 25.3%
COc1ccc2cc3c(N)c(C(=O)N4CCCC4)sc3nc2c1 | ? | 2.69µM* | 1.78µM* | 1.41µM* | 11.2µM*
COc1ccc2cc3c(N)nn(C(=O)c4ccccc4Cl)c3nc2c1 | -7.7% | ? | -0.5% | 10.7% | -47.1%
COCC(C)n1c(C)cc(C(=O)CSc2ncccn2)c1C (stereo not given) | ? | 15.1µM* | 3.16µM* | 3.98µM* | 11.2µM*
Fc1ccc(C2=Nn3c(nnc3-c3n[nH]c4c3CCC4)SC2)cc1 | 18.4µM* | 1.1% | -1.5% | -3.8% | 20µM*
COc1ccc(N2CCN(CC(=O)c3ccc(Cl)cc3)CC2)cc1 | -1.6% | -0.9% | -0.1% | 0.1% | /
C=CCn1c(SCC(=O)N2N=C(c3ccco3)CC2c2ccco2)nnc1-c1ccncc1 (stereo not given) | 0.5% | 3.2% | -2.5% | 1.8% | 1.2%
CCCCCC(=O)c1c(C)[nH]c(C(=O)OCC)c1C | -0.3% | ? | 5.5% | 6.1% | -1.3%
CCN(Cc1cc(=O)[nH]c2ccccc12)C(=O)c1ccc(C)cc1 | 4.0% | -7.6% | 1.2% | -2.6% | /
Cc1ccc(-c2nnc(-c3cc(C)on3)o2)cc1 | 3.26µM* | 1.51µM* | 0.794µM* | 0.562µM* | /
COc1cc(C2Nc3ccccc3C(=O)N2c2ccc3c(c2)OCCO3)ccc1OCC(C)C (stereo not given) | 1.84µM* | 15.1µM* | 1µM* | 0.562µM* | 3.16µM*
CN(C)S(=O)(=O)c1ccc(NC(=O)c2ccc3ncsc3c2)cc1 | ? | ? | 24.4% | 14.8% | /
Cc1ccc(F)c(NC(=O)/C(C#N)=C(\O)c2ccc(C(C)(C)C)cc2)c1 | 5.8% | 12µM* | 7.6% | 5.0% | ?
CCCc1ccc(OC(=O)c2ccc(O)cc2Cl)cc1 | ? | 2.39µM* | 2µM* | 1µM* | ?
N/C(CS(=O)(=O)c1ccccn1)=N\OC(=O)c1ccccc1Cl | ? | ? | 2µM* | 2.24µM* | /
O=C(c1ccc2[nH]ccc2c1)N1CCCC(Nc2ccccc2)C1 (stereo not given) | 2.8% | -3.9% | -1.3% | 3.4% | /
S=C(Nc1ccc2c(c1)OCCO2)Nc1ccc2c(c1)OCO2 | ? | 16.9µM* | ? | 3.98µM* | ?
Cc1ccc2c(nc3s/c(=C\c4ccc(-c5ccccc5C(=O)O)o4)c(=O)n32)c1C | 0.3% | 5.36µM* | 1.5% | -1.1% | /
CNC(=O)c1ccsc1NC(=O)c1ccc2c(c1)CCCC2 | 17.2% | 0.953µM* | -2.8% | 11.9% | 11.2µM*
COc1ccc(C(=O)Nc2cc(C)c(NC(=O)c3ccccn3)cn2)cc1 | 2.5% | 1.07µM* | ? | ? | /
SMILES | ELG1 genotoxic | FLuc counter | NPC1 prom act | Rab9 promoter act | SMN2 splice enh
COC(=O)CSc1ccc2c(N)c(C(=O)OC)sc2c1 | -0.4% | 19µM* | -2.4% | 2.3% | ?
Cc1ccsc1C(=O)OCC(=O)c1ccc(OC(F)F)cc1 | 2.4% | 1.07µM* | 3.0% | ? | /
CCN(C(=O)COC(=O)/C=C/c1ccc(O)c(OC)c1)C1CCS(=O)(=O)C1 (stereo not given) | -0.5% | -1.4% | 0.8% | -3.1% | 23.1%
CCN1CCN(C(=O)c2cc3c(OC)c(OC)c(OC)cc3[nH]2)CC1 | 4.3% | -7.1% | -0.1% | 1.6% | /
Cc1cc(C)cc(OCC(=O)O/N=C(\N)c2ccccn2)c1 | ? | ? | -4.4% | -8.1% | 4.8%
Cc1nnc(NC(=O)c2csc3c2CCCC3)s1 | ? | ? | 16.9% | 18.3% | 22.3%
CCN(CC)C(=O)c1ccc(Nc2nnc(-c3ccc(C)c(S(=O)(=O)NC)c3)c3ccccc23)cc1 | / | -16.5% | / | / | -31.5%
Cc1ccccc1-c1noc(-c2cc(C(C)C)[nH]n2)n1 | / | 10.7µM* | / | / | /
CCOc1ccc(NC(=NCc2ccc3c(c2)OCO3)SC2CC(=O)N(c3ccc(OCC)cc3)C2=O)cc1 (stereo not given) | ? | -8.7% | ? | ? | 22.4µM*
Cc1cccnc1NC(N)=S | 0.7% | -4.9% | 0.6% | 1.3% | 12.8%
O=C(Nc1ccccc1)Nc1ccc(NC(=O)c2ccccc2O)cc1 | 0.0% | -8.4% | 4.6% | 7.4% | /
Cc1cc(C(=O)OCC(=O)N2CCN(C(=O)c3ccco3)CC2)c(C)n1-c1ccc(F)cc1 | -1.6% | -2.0% | -7.0% | -23.8% | -23.3%
Cc1cccc(NC(=O)c2sc(Cl)nc2-c2ccccc2)c1 | 2.8% | -0.6% | 7.5% | 9.7% | 18.6%
COc1ccc(-c2nc(O)c3cnccn23)cc1 | -0.9% | 2.7% | -1.4% | 0.0% | 14.0%
CCOC1=NN(c2ccc(Cl)cc2)C(=O)/C1=C\N(C)C | 0.9% | -4.4% | 5.4% | -1.8% | -20.7%
COc1ccc2nc(NC(=O)CCNC(=O)c3ccccc3Cl)sc2c1 | 10.0% | 19µM* | 16.2% | 29.7% | 15.8µM*
O=c1oc2ccccc2cc1-c1nc(-c2ccccc2)no1 | ? | 0.536µM* | 0.447µM* | 1.12µM* | 11.2µM*
COc1ccc(-c2cc(C(=O)OCC(=O)NC(C)C)c3ccccc3n2)cc1 | 5.0% | 6.75µM* | 12.7% | 20.5% | 2.5%
NC(N)=NCCC[C@@H](N)C(=O)O | / | / | / | / | 0.6%
O=C(Cc1ccc(F)cc1)Nc1nnc2n1CCS2 | / | 0.7% | / | / | /
O=C1C=C(c2ccc(Cl)c(C(F)(F)F)c2)C[C@@H](c2ccc3c(c2)OCO3)C1 | -1.3% | 2.7% | -0.6% | -2.7% | /
Cc1cc(O)c(C(=O)/C=C/c2ccccc2)c(=O)o1 | -2.8% | 19µM* | 2.3% | -0.4% | /
O=[N+]([O-])c1ccc(N/N=C\c2cccn2-c2ccccc2)nc1 | -5.5% | -2.4% | -4.6% | -4.0% | -53.6%
CC(C)(C)c1ccc(C(=O)Nc2ccc(CN3CCS(=O)(=O)CC3)cc2)cc1 | -1.0% | 9.53µM* | -17.4% | -31.1% | /
CCCc1sc(N/N=C/c2ccccn2)nc1-c1ccc(F)cc1 | ? | -15.9% | -36.1% | -31.7% | -73.7%
CN(C)S(=O)(=O)Oc1ccc(C(=O)Nc2cccc(Cl)c2)cc1 | ? | 12µM* | ? | ? | 12.6µM*
